Most compounds without a hit are left out; they make up all but 4.1% or so of the library.
FMDV inh: High Throughput Screening for Foot and Mouth Disease Virus Antivirals; FMDV antiviral cell-based qHTS; Potency, µM (top dose mostly 57.9 µM), without a hit: top-dose activity change, negative = inhibition, hits mostly inhibitors; 410,000 compounds, 1.2% hits; AID 1159524, 2015; calls by dose curve; tested in HEK293T cells; note: read-out not given here; nearly all actives have a fitted effect of over 45% in size
Sm TGR block: qHTS Assay for the Inhibitors of Schistosoma Mansoni Peroxiredoxins; Schistosoma mansoni thioredoxin glutathione reductase (TGR), Q962Y6; purified TGR, DTNB reduction, TNB absorbance 405 nm; Potency, µM (highest dose often 114 µM), without a hit: at the top dose activity change, negative = inhibition, hits mostly inhibitors; 360,000 compounds, 3% hits; note: nearly all actives have a fitted effect of over 60% in size
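First, TGR (20 nM dispensed) and NADPH were mixed with compound. Second, a 15 min room-temperature incubation followed. Third, further NADPH and then DTNB were added to start the reaction. Finally, TNB absorbance was monitored kinetically.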
AmpC no deterg: qHTS Inhibitors of AmpC Beta-Lactamase (assay without detergent). Potency, µM (top dose mostly 57.1 µM), for the others: at the highest dose activity change, negative = inhibition, hits mostly inhibitors. AmpC nitrocefin hydrolysis, absorbance 480 nm, 0.0001% Triton. AID 485341, 2010. P00811. 330,000 compounds, 0.52% hits;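 note: plate controls were no compound for no effect and no enzyme for full effect; nearly all actives have a fitted effect of over 20% in size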
Target sequence (P00811 whole entry, looked up): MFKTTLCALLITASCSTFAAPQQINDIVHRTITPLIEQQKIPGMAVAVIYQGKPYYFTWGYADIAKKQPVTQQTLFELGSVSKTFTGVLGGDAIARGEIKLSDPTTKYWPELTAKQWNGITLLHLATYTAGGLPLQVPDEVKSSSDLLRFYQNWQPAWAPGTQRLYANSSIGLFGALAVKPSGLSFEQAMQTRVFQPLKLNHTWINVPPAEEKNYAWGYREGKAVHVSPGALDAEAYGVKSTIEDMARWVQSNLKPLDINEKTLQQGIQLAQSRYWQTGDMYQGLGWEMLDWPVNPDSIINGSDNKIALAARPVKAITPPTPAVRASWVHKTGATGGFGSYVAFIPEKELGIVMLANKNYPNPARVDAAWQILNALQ
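AmpC (5.3 nM in the dispensed reagent) in 20 mM phosphate pH 7.0 with 0.01% (detergent screen) or 0.0001% Triton X-100 was preincubated with compounds for 15 min at room temperature. Nitrocefin was then added from an 800 uM solution, and hydrolysis was followed at 480 nm.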
AMA1 RON2 block: qHTS for Inhibitors of AMA1-RON; Towards Development of Antimalarial Drug Lead: Primary Screen. Plasmodium falciparum AMA1 (3D7) - RON2 peptide interaction. AlphaScreen AMA1-biotinylated RON2 peptide binding. Potency, µM (titrated, usually from 58.2 µM), for the others: top-dose activity change, negative = inhibition, actives largely listed as inhibitors. 360,000 compounds, 0.2% hits. AID 720542, 2013;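 note: 0% = vehicle wells and -100% = peptide control; nearly all actives have a fitted effect of over 45% in size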
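AMA1 (3D7) with his tag at 25 nM final met compounds first, then biotinylated RON2 peptide at 25 nM; detection used donor plus acceptor beads, 10 µg/mL apiece, read by AlphaScreen after 30 min at room temperature.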
AmpC detergent: qHTS Inhibitors of AmpC Beta-Lactamase (assay with detergent). AID 485294, 2010. AmpC hydrolysis of nitrocefin, absorbance 480 nm, 0.01% Triton. Potency, µM (doses to about 114 µM), for the others: top-dose activity change, negative = inhibition, usual class: inhibitors. P00811. 370,000 compounds, 0.041% hits;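 note: 0% = no-compound wells and -100% = no-enzyme wells; nearly all actives have a fitted effect of over 25% in size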
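20 mM phosphate pH 7.0 + 0.01% (detergent screen) or 0.0001% Triton X-100; 5.3 nM AmpC reagent; cpd preinc 15 min RT; nitrocefin (800 uM stock) to start; A480 q20 s × 4 min; Activity was normalised to no-enzyme and no-compound control wells.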
Active calls of the source: *; [ ] = remark or other dose. Unless noted, calls come from the whole dose curve; as a rule, active = well fitted curve in the direction sought with a large enough effect; inconclusive = small, poorly fitted or top-dose-only effect, or another doubt; inactive = no such curve, though single readings can be large; an effect the other way counts as inactive or inconclusive. Unless noted, % is set by controls: 0 for no effect and ±100 for the full control effect; potency is the fitted concentration of half-maximal effect.

Screening CC(=O)Oc1ccc(N2C(=O)C3C(C2=O)C2(C)C=CC3(C)O2)cc1 (centres undefined) returned Sm TGR block 0.63µM*, AmpC no deterg -16% and AmpC detergent inconclusive.
COc1ccc(C(=O)c2cn(CC(=O)Nc3cc(C)ccc3C)c3nc(C)ccc3c2=O)cc1 was read as FMDV inh -4%, Sm TGR block 1% and AmpC detergent 15%.
For COc1ccc(C2/C(=C(/O)c3cnn(-c4ccccc4)c3C)C(=O)C(=O)N2CCN(C)C)cc1OC (centres undefined) the results were FMDV inh -13% and AMA1 RON2 block -7%.
`CCCS(=O)(=O)c1nc(S(=O)(=O)c2ccc(C)cc2)c(NCc2ccco2)s1` gave FMDV inh 11%, Sm TGR block 18µM*, AmpC no deterg -39%, AMA1 RON2 block -9%[11.6 µM] and AmpC detergent -1%.
Screening O=C(/C=C/Nc1ccc(F)cc1)c1cccs1 returned FMDV inh 13µM* and AMA1 RON2 block -4%.
For CC(=O)N1CCN(c2nc3cc(C)ccc3cc2CN(C(=O)c2cccc3ccccc23)C2CC2)CC1 the results were FMDV inh 2%.
`O=C1CC(C(=O)Nc2cc(Cl)ccc2Cl)n2ncnc2N1` (centres undefined) gave FMDV inh 36%, Sm TGR block 22µM*, AmpC no deterg -23%, AMA1 RON2 block 18% and AmpC detergent -1%.
`CC(=O)c1ccc(NC(=O)c2cc(-c3ccc(C)s3)nc3ccccc23)cc1` gave FMDV inh -12%, Sm TGR block 0% and AmpC detergent 16%.
`COc1ccc2c(CNCc3cccs3)c(C(=O)O)n(Cc3ccc(F)cc3Cl)c2c1` gave FMDV inh 0%, Sm TGR block -6% and AmpC detergent -10%.
CCC(=O)N1CCN(c2ccc(NC(=O)c3ccco3)cc2Cl)CC1 was read as FMDV inh 20%, Sm TGR block 1%, AmpC no deterg -12%, AMA1 RON2 block 12% and AmpC detergent -3%.
`COc1cccc(N2C(=O)NC(=O)/C(=C/c3ccc4c5c(cccc35)CC4)C2=O)c1` gave Sm TGR block 25µM*, AmpC no deterg -28% and AmpC detergent inconclusive.
`CCOc1ccc(C(=O)CCN2CCCCC2)cc1` gave FMDV inh -18%, Sm TGR block 0.32µM*, AmpC no deterg -16%, AMA1 RON2 block 6% and AmpC detergent 1%.
Screening Cn1c(SCC(=O)c2ccc(F)cc2)nnc1-c1ccccc1Br returned FMDV inh 20%, Sm TGR block -7% and AmpC detergent -2%.
Screening O=C(/C=C/c1ccco1)N1CCN(c2ccc(F)cc2)CC1 returned FMDV inh 7%, Sm TGR block 10µM*, AmpC no deterg 7%, AMA1 RON2 block -2% and AmpC detergent 8%.
For CC(=O)c1ccc(NC(=O)COC(=O)c2ccccc2N=Nc2ccc(N(C)C)cc2)cc1 the results were FMDV inh 34%, Sm TGR block 3%, AmpC no deterg 13%, AMA1 RON2 block 11µM* and AmpC detergent 0%.
For O=C(NNc1ccc([N+](=O)[O-])cc1)c1ccccc1Cl the results were FMDV inh 4%, Sm TGR block inconclusive, AmpC no deterg -17%, AMA1 RON2 block 14% and AmpC detergent 6%.
For NS(=O)(=O)c1ccc(NC(=O)CN2C(=O)COc3ccc(Cl)cc32)cc1 the results were FMDV inh -10%, Sm TGR block -10% and AmpC detergent 15%.
`Cc1nnc(SCC(=O)N2c3ccccc3C(C)(c3ccccc3)CC2(C)C)s1` (centres undefined) gave FMDV inh 40µM*, Sm TGR block -7%, AmpC no deterg 29%, AMA1 RON2 block -3% and AmpC detergent -15%.
`COCC(=O)Nc1cc(C(=O)N2CCc3sccc3C2)c2c(c1)nc(-c1ccncc1)n2C` gave FMDV inh 1%.
For Cc1cc(C(=O)O)ccc1N=Cc1c(O)ccc2ccccc12 the results were FMDV inh -18%, Sm TGR block 50µM*, AmpC no deterg -22%, AMA1 RON2 block 20% and AmpC detergent inconclusive.
CC(C)C(NC(=O)c1ccoc1)c1nnc2n1CCN(Cc1ccc3c(c1)Cc1ccccc1-3)CC2 (centres undefined) was read as FMDV inh -12%.
`COc1ccc(C(c2c(C)[nH]n(C(N)=S)c2=O)C(C#N)C#N)cc1` (centres undefined) gave FMDV inh 25µM*, Sm TGR block -30%, AmpC no deterg -18%, AMA1 RON2 block -22% and AmpC detergent 1%.
`CCc1cccc(NC(=O)C2CCCN2S(=O)(=O)c2ccc3nc(-c4ccccc4)[nH]c3c2)c1` (centres undefined) gave FMDV inh -24%, Sm TGR block 2% and AmpC detergent 0%.
For CCOC(=O)N1CCc2[nH]c3ccc(C)cc3c2C1 the results were FMDV inh inconclusive, Sm TGR block 6%, AmpC no deterg 24%, AMA1 RON2 block 40µM* and AmpC detergent 4%.
Screening COc1cccc(CNC(=O)CC2C(=O)NCCN2CCCc2ccccc2)c1 (centres undefined) returned FMDV inh -6%, Sm TGR block -26%, AmpC no deterg 53%, AMA1 RON2 block 12% and AmpC detergent -3%.
CCOC(=O)c1sc(N2C(=O)C(O)=C(C(=O)c3ccco3)C2c2ccco2)nc1C (centres undefined) was read as FMDV inh -5%, Sm TGR block 25µM*, AmpC no deterg -25%, AMA1 RON2 block 21% and AmpC detergent 4%.
Screening Cc1ccc(/C=C/C(=O)N2CCN(c3ncccn3)CC2)o1 returned FMDV inh inconclusive, Sm TGR block 3.2µM*, AmpC no deterg -1%, AMA1 RON2 block -5% and AmpC detergent -1%.
Screening O=C(NCc1ccccc1)C(=O)NCC(c1ccco1)S(=O)(=O)c1cccs1 (centres undefined) returned FMDV inh -4%, Sm TGR block inconclusive and AmpC detergent -1%.
Cc1cc2n(c1)CCn1c(C)ccc1-2 was read as Sm TGR block 45µM*, AmpC no deterg 82% and AmpC detergent -11%.

Screening results as filed in PubChem.
